Measured values taken from PubChem BioAssay.
Values without a mark were called inactive. How the calls were made is not given here.

Each compound was assayed on Aerobactin synthetase IucA (Klebsiella pneumoniae hvKP1) (assay: Biochemical IucA enzyme inhibition primary screen of the Spectrum library (AID 1346200;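 further: 100% = wells without compound and 0% = wells lacking enzyme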)). Details: malachite green pyrophosphate, A620, at 8 µM, hits give low values.
`CC[C@]12CCCN3CCc4c(n(c5ccccc45)C(=O)C1)[C@@H]32` showed an activity remaining of 101%. With `CCC[C@H](N[C@@H](C)C(=O)N1[C@H](C(=O)O)C[C@@H]2CCCC[C@@H]21)C(=O)OCC` the activity remaining was 121%. Work on `CC(C)=CCc1c(O)cc2occ(-c3ccc4c(c3)OCO4)c(=O)c2c1O` yielded an activity remaining of 114%.
